Experiment [1] is described as follows: Nuclear factor erythroid 2-related factor 2/antioxidant responsive element (Nrf2/ARE) small molecule agonists: qHTS cell viability counter screen in human keratinocytes (AID 1919968; active = well fitted cell-killing curve with a large enough effect in the repeat runs; also: nearly all actives have a fitted effect of over 55% in size). In a few lines: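 Fluorescence read-out from CellTiter-Fluor after 1 h at 37 C. Wells held HaCaT-derived ARE-luciferase reporter cells (1,500/well) treated 23 h with DMSO-dissolved compounds. Run in the same wells as the luciferase agonist read.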

Experiment [2] in a line: Nuclear factor erythroid 2-related factor 2/antioxidant responsive element (Nrf2/ARE) small molecule agonists: luciferase reporter gene qHTS assay in human keratinocytes (AID 1919969). Also: nearly all actives have a fitted effect of over 35% in size. Also: potency is read from the fitted curve at half-maximal effect.
Experiment [3] concerns the target Gonadotropin-releasing hormone receptor (Homo sapiens) (UniProt P30968). Briefly: Human gonadotropin-releasing hormone receptor (GnRHR) small molecule agonists, calcium flux assay in GnRHR-HEK293 cells (AID 1920063). Also: nearly all actives have a fitted effect of over 35% in size. In a few lines:
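Calcium-dye fluorescence, Ex/Em=480/540, recorded every 1 sec over 3 min after compound addition to GnRHR-HEK293 cells. Cells had been seeded 18 hours earlier and dye-loaded for 1 hour at 37 C. Fifteen concentrations, triplicates.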

The nature of experiment [4]: G protein-coupled receptor (GPCR) small molecule agonists, calcium flux assay: HEK293 wild type cell line counter screen (AID 1920065). In a few lines:
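Agonist mode; 18 h seeding at 37 C, 1 h dye load at 37 C; compounds pinned from DMSO, ATP as positive control; kinetic fluorescence 480/540 nm, 3 min, 1 s reads; 15 concentrations, triplicate.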

The nature of experiment [5]: p53 small molecule agonists, cell-based qHTS assay with human liver microsomes (AID 1963577).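 Also: p53 response element beta-lactamase reporter cells with liver microsomes plus NADPH.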 In a few lines:
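HLM-supplemented p53RE-bla reporter assay: 16 h compound exposure at 37 C, microsomes and NADPH each 0.5 mg/mL final, read by fluorescence intensity.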

A short description of experiment [6]: p53 small molecule agonists, cell-based qHTS assay with rat liver microsomes (AID 1963578). In a few lines: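 Quantitative HTS of the Tox21 10K library: p53RE-bla cells, rat liver microsomes plus NADPH at 0.5 mg/mL final each, 16 h at 37 C, beta-lactamase fluorescence detection.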
Experiment [7] is described as follows: p53 small molecule agonists, cell-based qHTS assay with human liver microsomes: qHTS cell viability counter screen (AID 1963579). Also: nearly all actives have a fitted effect of over 45% in size. In a few lines: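 Viability of p53RE-bla cells is measured as CellTiter-Glo luminescence following a 16 h, 37 C incubation with compound, liver microsomes from human donors and NADPH.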
The nature of experiment [8]: p53 small molecule agonists, cell-based qHTS assay with rat liver microsomes: qHTS cell viability counter screen (AID 1963580). Also: nearly all actives have a fitted effect of over 45% in size. In a few lines:
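Rat liver microsome (0.5 mg/mL final) and NADPH (0.5 mg/mL final) co-incubation with compounds for 16 h at 37 C on HCT-116 p53RE-bla cells; cytotoxicity taken from intracellular ATP luminescence.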

The target of experiment [9] is 5-hydroxytryptamine receptor 2A (Homo sapiens) (UniProt P28223). Kind of experiment: 5-hydroxytryptamine receptor 2A (HTR2A) small molecule agonists, cell-based qHTS assay (AID 1963587). Also: nearly all actives have a fitted effect of over 30% in size. In a few lines: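 Kinetic calcium-flux fluorescence (2 min, 1 sec intervals) after compound addition in agonist mode. HTR2A-CHO cells were cultured 18 h, then dye-loaded 1 h at 37 C.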

Experiment [10] concerns the target Muscarinic acetylcholine receptor M1 (Homo sapiens) (UniProt P11229). Kind of experiment: Cholinergic receptor muscarinic 1 (CHRM1) small molecule antagonists, cell-based qHTS assay (AID 1963588). Also: nearly all actives have a fitted effect of over 40% in size. In a few lines:
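Compounds were tested at 15 concentrations in three independent runs. Dye-loaded CHRM1-CHO cells were exposed 5 min at room temperature before stimulation by acetylcholine added at 50nM. Intracellular calcium was read kinetically on FDSS for 3 min.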

For experiment [11] the target is unchanged. Briefly: Cholinergic receptor muscarinic 1 (CHRM1) small molecule agonists, cell-based qHTS assay (AID 1963589). Also: nearly all actives have a fitted effect of over 35% in size. In a few lines:
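Calcium flux read-out: kinetic fluorescence at 1 sec intervals after pin-tool compound addition to dye-loaded CHRM1-CHO cells (human M1). Agonist mode; 15 concentrations tested in triplicate independent runs.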

The nature of experiment [12]: cAMP Responsive Elements (CRE) small molecule agonists, cell-based qHTS assay (AID 1963590). In a few lines:
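Beta-lactamase reporter readout: LiveBLAzer B/G FRET substrate, 2 h at room temperature, added after 3 h compound treatment of CRE-bla HEK 293T cells at 37 C/5% CO2.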

Experiment [13] concerns the target Beta-2 adrenergic receptor (Homo sapiens) (UniProt P07550). Kind of experiment: Adrenergic beta2 receptor (ADRB2) small molecule antagonists, cell-based qHTS assay (AID 1963592). Also: nearly all actives have a fitted effect of over 50% in size. Also: potency is read from the fitted curve at half-maximal effect. In a few lines:
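Assay format: CHO-ADRB2 cells, 18-20hr seeding at 37C/5% CO2, then compound plus 1nM isoproterenol agonist mix for 0.5hr RT. Homogeneous time-resolved fluorescence cAMP detection after 1hr, expressed as 665/615 nm ratio.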

Experiment [14] has as its target D(2) dopamine receptor (Homo sapiens) (UniProt P14416). Briefly: Dopamine D2 receptor (DRD2) small molecule agonists, cell-based qHTS assay (AID 1963594). Also: nearly all actives have a fitted effect of over 35% in size. In a few lines:
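cAMP accumulation in DRD2-HEK293 cells measured by HTRF after 1 h detection; compounds added 10 min before NKH477 (200nM […]) forskolin-analogue stimulation, 30 min at room temperature, with Ro20-1724 present at 0.1 mM final.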

For experiment [15] the target is unchanged. Kind of experiment: Dopamine D2 receptor (DRD2) small molecule antagonists, cell-based qHTS assay (AID 1963595; active = well fitted inhibition curve with a large enough effect in the signal ratio in the repeat runs, with a control signal flat; the % refers to the signal ratio). In a few lines: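 DRD2-HEK293; 0.1 mM Ro20-1724; cpd 10 min RT; NKH477 200 nM + quinpirole 12 nM, 30 min RT; HTRF cAMP (cAMP-d2/anti-cAMP cryptate), 665/620 nm ratio after 1 h.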
Experiment [16] can be described thus: p53 small molecule agonists, cell-based qHTS assay: qHTS cell viability counter screen (AID 1963581). Also: nearly all actives have a fitted effect of over 45% in size. In a few lines: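 Cytotoxicity read-out: ATP-based luminescence (CellTiter-Glo, 30 min RT) measured in the same wells as the p53 reporter assay, HCT-116 p53RE-bla cells, 16 h compound exposure at 37 C.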
Experiment [17] has as its target 5-hydroxytryptamine receptor 2A (Homo sapiens) (UniProt P28223). Briefly: 5-hydroxytryptamine receptor 2A (HTR2A) small molecule antagonists, cell-based qHTS assay (AID 1963586). Also: nearly all actives have a fitted effect of over 45% in size. Also: potency is read from the fitted curve at half-maximal effect. In a few lines:
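CHO cells stably expressing human HTR2A were plated for 18 h at 37 C, then loaded with calcium dye for 1 h. Compounds were preincubated 5 min at room temperature before DOI (4 nM solution) was added. Kinetic fluorescence was read for 3 min.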

A short description of experiment [18]: p53 small molecule agonists, cell-based qHTS assay (AID 1963582; active = well fitted activation curve with a large enough effect in the signal ratio in the repeat runs, not every such curve was filed as active; the % refers to the signal ratio). In a few lines: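 Fluorescence intensity read-out of a beta-lactamase reporter under a p53 response element. Cells were exposed to DMSO-dissolved compounds for 16 h at 37 C, then developed with FRET substrate for 2 h at RT.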
The nature of experiment [19]: cAMP Responsive Elements (CRE) small molecule antagonists, cell-based qHTS assay (AID 1963591; active = well fitted inhibition curve with a large enough effect in the signal ratio in the repeat runs, not every such curve was filed as active; the % refers to the signal ratio). In a few lines:
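HEK293T CRE-bla; 18 h preincubation; compound pin-transfer; NKH477 0.25 uM final, 3 h, 37 C; LiveBLAzer FRET substrate 2 h RT.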

Inconclusive results are not listed. Activity calls are given as the source filed them. Unless noted, calls follow the shape of the full dose curve.

5-hydroxytryptamine receptor 2A (Homo sapiens), sequence (P28223 whole entry, looked up): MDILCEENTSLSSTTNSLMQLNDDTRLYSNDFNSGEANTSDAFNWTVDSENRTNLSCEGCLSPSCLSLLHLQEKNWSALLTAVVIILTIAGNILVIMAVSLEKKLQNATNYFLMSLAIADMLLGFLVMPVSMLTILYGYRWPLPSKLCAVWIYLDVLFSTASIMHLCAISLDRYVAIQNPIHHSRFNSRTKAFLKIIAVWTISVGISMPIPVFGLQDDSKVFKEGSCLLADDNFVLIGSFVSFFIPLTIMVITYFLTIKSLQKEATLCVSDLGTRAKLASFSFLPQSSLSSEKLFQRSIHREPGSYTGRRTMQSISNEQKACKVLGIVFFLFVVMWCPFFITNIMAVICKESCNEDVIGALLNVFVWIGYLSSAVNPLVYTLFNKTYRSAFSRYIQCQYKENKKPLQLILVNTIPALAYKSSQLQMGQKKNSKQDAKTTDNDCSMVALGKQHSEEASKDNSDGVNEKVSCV
Muscarinic acetylcholine receptor M1 (Homo sapiens), sequence (P11229 whole entry, looked up): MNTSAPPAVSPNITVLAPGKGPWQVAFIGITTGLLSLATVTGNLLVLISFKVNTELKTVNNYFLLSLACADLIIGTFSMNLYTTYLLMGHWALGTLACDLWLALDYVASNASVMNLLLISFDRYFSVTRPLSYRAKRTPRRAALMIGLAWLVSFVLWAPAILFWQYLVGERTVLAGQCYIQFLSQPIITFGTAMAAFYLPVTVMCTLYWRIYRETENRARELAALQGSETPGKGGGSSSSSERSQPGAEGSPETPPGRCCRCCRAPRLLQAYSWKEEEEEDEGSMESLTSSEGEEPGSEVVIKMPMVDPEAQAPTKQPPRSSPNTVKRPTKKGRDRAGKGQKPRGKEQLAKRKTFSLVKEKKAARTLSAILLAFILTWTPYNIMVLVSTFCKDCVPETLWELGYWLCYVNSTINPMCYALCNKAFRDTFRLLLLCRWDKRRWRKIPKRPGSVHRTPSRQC
Beta-2 adrenergic receptor (Homo sapiens), sequence (P07550 whole entry, looked up): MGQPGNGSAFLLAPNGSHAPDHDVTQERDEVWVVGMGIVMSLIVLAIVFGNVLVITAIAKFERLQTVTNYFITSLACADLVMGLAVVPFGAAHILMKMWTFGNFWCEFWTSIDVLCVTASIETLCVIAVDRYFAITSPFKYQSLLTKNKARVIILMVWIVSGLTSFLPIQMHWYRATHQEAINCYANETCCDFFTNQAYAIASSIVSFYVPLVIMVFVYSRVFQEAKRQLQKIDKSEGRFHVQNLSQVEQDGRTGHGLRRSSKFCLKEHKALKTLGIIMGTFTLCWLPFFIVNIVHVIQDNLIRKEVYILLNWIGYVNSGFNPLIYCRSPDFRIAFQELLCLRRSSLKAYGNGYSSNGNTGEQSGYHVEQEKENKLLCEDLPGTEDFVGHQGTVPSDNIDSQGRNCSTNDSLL
D(2) dopamine receptor (Homo sapiens), sequence (P14416 whole entry, looked up): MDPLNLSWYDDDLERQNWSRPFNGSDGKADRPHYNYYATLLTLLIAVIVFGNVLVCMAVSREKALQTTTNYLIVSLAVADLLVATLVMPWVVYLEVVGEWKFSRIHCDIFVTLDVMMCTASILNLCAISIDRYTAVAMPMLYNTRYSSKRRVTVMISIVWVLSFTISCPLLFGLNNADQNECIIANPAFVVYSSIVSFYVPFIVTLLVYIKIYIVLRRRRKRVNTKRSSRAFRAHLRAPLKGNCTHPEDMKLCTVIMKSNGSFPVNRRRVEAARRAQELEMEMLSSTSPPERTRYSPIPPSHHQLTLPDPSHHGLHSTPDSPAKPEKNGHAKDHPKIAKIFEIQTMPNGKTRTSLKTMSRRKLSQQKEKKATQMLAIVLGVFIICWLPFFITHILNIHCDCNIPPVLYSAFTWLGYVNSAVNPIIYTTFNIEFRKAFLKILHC
Gonadotropin-releasing hormone receptor (Homo sapiens), sequence (P30968 whole entry, looked up): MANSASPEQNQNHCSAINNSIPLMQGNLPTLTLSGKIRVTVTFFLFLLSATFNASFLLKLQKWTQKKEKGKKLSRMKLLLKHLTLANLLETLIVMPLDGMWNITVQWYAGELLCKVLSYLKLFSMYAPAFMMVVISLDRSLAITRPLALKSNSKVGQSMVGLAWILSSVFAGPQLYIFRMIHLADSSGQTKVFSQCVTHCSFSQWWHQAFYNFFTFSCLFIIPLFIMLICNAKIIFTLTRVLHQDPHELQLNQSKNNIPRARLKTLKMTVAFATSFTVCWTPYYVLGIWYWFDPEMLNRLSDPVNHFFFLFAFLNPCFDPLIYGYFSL

With `O=C(NS(=O)(=O)/C=C/c1ccccc1)c1ccc(F)cc1Cl`, the Potency result in experiment [1], in experiment [3], in [5], in experiment [6], in experiment [7] and in experiment [8] was “inactive” in each case. For the same compound, the Potency entry in experiment [9], in [10], in [11], in experiment [12], in [13] and in experiment [14] was “inactive” in each case. Moreover, the Potency entry in [15] was “inactive”. In addition, in experiment [2], the Potency was 27.3 µM (active). The outcome in [4] was inactive.
For the compound `C=COCC(C)C`, the Potency result in experiment [1], in experiment [2], in experiment [3], in [6], in experiment [7] and in experiment [8] was “inactive” throughout. Besides, the Potency result in experiment [16], in experiment [17], in [9], in experiment [10], in experiment [12] and in experiment [13] was “inactive” throughout. In addition, the Potency entry in [14] and in [15] was “inactive” in each case. Further, the result in experiment [4] was inactive.
For `CCOc1nc(F)cc2nc(S(=O)(=O)Nc3c(Cl)cccc3C(=O)OC)nn12`, the Potency result in [1], in experiment [2], in [3], in experiment [5], in experiment [6] and in experiment [7] was “inactive” throughout. Also, the Potency entry in experiment [16], in experiment [18], in experiment [17], in [9], in experiment [10] and in experiment [11] was “inactive” in each case. The Potency result in experiment [19], in experiment [14] and in experiment [15] was “inactive” throughout. Also, the outcome in [4] was inactive.
For the compound `CCOc1cc(OCC)c(C(C)=O)cc1OCC`, the Potency result in [1], in experiment [2], in experiment [3], in experiment [5], in experiment [6] and in experiment [7] was “inactive” each time. For the same compound, the Potency entry in [16], in experiment [17], in [9], in experiment [10], in [11] and in experiment [13] was “inactive” each time. The Potency result in experiment [14] and in experiment [15] was “inactive” each time. Besides, in experiment [4], the outcome was inactive.
`O=C(c1ccc(O)cc1)c1ccc(O)cc1`: the Potency entry in experiment [1], in [2], in [3], in experiment [5], in experiment [6] and in experiment [7] was “inactive” each time. The Potency result in experiment [8], in experiment [17], in [10], in experiment [11], in [19] and in experiment [13] was “inactive” throughout. The Potency result in [14] and in experiment [15] was “inactive” each time. Further, in experiment [4], the result was inactive.
With `CCCCc1nc(Cl)c(CO)n1Cc1ccc(-c2ccccc2-c2nn[nH]n2)cc1`, the Potency result in experiment [1], in [2], in experiment [3], in [5], in experiment [7] and in experiment [8] was “inactive” in each case. Further, the Potency entry in experiment [16], in [18], in experiment [12], in [14] and in experiment [15] was “inactive” in each case. Also, the outcome in experiment [4] was inactive.
Consider `Cn1nnc2c(C(N)=O)ncn2c1=O`, for which the Potency result in experiment [1], in experiment [2], in experiment [3], in experiment [6], in experiment [7] and in experiment [8] was “inactive” throughout. The Potency result in [16], in experiment [18], in experiment [17], in experiment [9], in experiment [10] and in [11] was “inactive” throughout. Moreover, the Potency entry in experiment [12], in experiment [19], in experiment [13], in [14] and in experiment [15] was “inactive” in each case. Also, the result in [4] was inactive.
On to `CN1CCN(C2=Nc3cc(F)ccc3Cc3ccccc32)CC1`, for which the Potency result in experiment [1], in experiment [2], in experiment [3], in [5], in [6] and in experiment [7] was “inactive” throughout. Moreover, the Potency entry in experiment [18], in experiment [9], in experiment [11], in experiment [12], in experiment [19] and in experiment [15] was “inactive” throughout. In addition, in experiment [4], the result was inactive. Also, the figures for the Potency in [17] and in experiment [13] were 0.0231 µM (active) and 29.8 µM (active), respectively.

These data come from PubChem BioAssay (Tox21).
